This note sets out measurements from PubChem BioAssay (NCI).

About 83,000 compounds went through this panel and 20% of them were active in at least one assay; those are over-represented in the sample as a whole.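 The endpoint reported here, percent growth, reads 100 for growth as untreated, 0 for no net growth and -100 for all cells dead.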 Unmarked numbers belong to inactive results. The source made the active and inactive calls. How the source made its calls: active means growth percent below 10; inactive means the rest.

Test systems include HCT-15 colon; HT29 colon; SNB-75 CNS; SNB-19 CNS; U251 CNS; PC-3 prostate; SK-MEL-5 melanoma; UACC-62 melanoma; LOX IMVI melanoma; SK-MEL-28 melanoma.
What all share (experiment): NCI-60 one-dose screen, 48 h (100 = growth as untreated, 0 = no growth, -100 = all killed)
What all share (conditions): 10 µM

For the molecule `COc1cc(CNC(=O)C2CSC3(C)c4ccccc4C(=O)N23)cc(OC)c1OC` (stereo not given), the growth in the assay with HCT-15 colon was 106%; in the assay with HT29 colon it was 82.6%; with SNB-75 CNS, 97.5%; in the assay with SNB-19 CNS, 93%; in the assay on U251 CNS, 82.7%; in the assay on PC-3 prostate, 90%. Moreover, the growth in the assay on SK-MEL-5 melanoma is 102%; in the assay on UACC-62 melanoma, 92.5%; with LOX IMVI melanoma it was 105%; in the assay on SK-MEL-28 melanoma, 103%.

On to `O=C(Nc1ccc(F)cc1)c1cc2ccccc2cc1O`, for which the growth is 76% in the assay with HCT-15 colon; 95.8% in the assay on HT29 colon; 91.8% with SNB-75 CNS; 83.3% with SNB-19 CNS; 79.6% in the assay with U251 CNS; 42.9% in the assay with PC-3 prostate. Further, the growth in the assay with SK-MEL-5 melanoma was 65.7%; in the assay with UACC-62 melanoma, 57.6%; in the assay with LOX IMVI melanoma, 76%; with SK-MEL-28 melanoma it was 88.7%.

Take `CC(CN(C)C)Oc1ccc(OC(C)CN(C)C)c2c1C(=O)c1ccccc1C2=O` (stereo not given): the growth with HCT-15 colon is 88.2%; in the assay on HT29 colon, 20.8%; in the assay on SNB-75 CNS it was 54.9%; in the assay on SNB-19 CNS, 37.2%; with U251 CNS it was 30.1%; with PC-3 prostate it was 38.3%. Further, the growth is 69.1% in the assay with SK-MEL-5 melanoma, 68% in the assay with UACC-62 melanoma, 27.4% with LOX IMVI melanoma and 96% in the assay with SK-MEL-28 melanoma.

For the molecule `COc1ccc(Cl)cc1Nc1nc(C(F)(F)F)ccc1C(=O)N/N=C/c1ccc(Cl)cc1`, the growth with HCT-15 colon was 25.4%; in the assay with HT29 colon, 25.2%; in the assay on SNB-75 CNS, 33.8%; in the assay with SNB-19 CNS, 60.2%; in the assay with U251 CNS it was 29.9%; with PC-3 prostate, 34.6%. For the same molecule, the growth was 24.3% in the assay with SK-MEL-5 melanoma, 24.1% with UACC-62 melanoma, 26.7% in the assay on LOX IMVI melanoma and 51.2% in the assay on SK-MEL-28 melanoma.

Take `COc1ccc2c(c1)C(=O)/C(=C/c1ccc([N+](=O)[O-])o1)O2`: the growth with HCT-15 colon is -48.5% (active); in the assay on HT29 colon, -63% (active); in the assay with SNB-75 CNS it was 9.47% (active); in the assay with SNB-19 CNS it was 19.9%; in the assay on U251 CNS, -55.1% (active); with PC-3 prostate it was 58.9%. Moreover, the growth in the assay on SK-MEL-5 melanoma is -91.3% (active); in the assay with UACC-62 melanoma, -89% (active); in the assay with LOX IMVI melanoma it was -77.4% (active); in the assay with SK-MEL-28 melanoma, -71.1% (active).

Consider `CC(C)(C)c1ccc(S(=O)(=O)Oc2ccc(NC(=O)C3CCCCC3)cc2)cc1`, for which the growth was 36.8% in the assay with HCT-15 colon; 44.9% in the assay with HT29 colon; 80.1% in the assay with SNB-75 CNS; 49.2% with SNB-19 CNS; 43.9% with U251 CNS; 22.3% in the assay on PC-3 prostate. The growth in the assay on SK-MEL-5 melanoma is 26.3%; in the assay with UACC-62 melanoma, 31.1%; in the assay on LOX IMVI melanoma, 48.7%; with SK-MEL-28 melanoma, 66.8%.

In the case of `CCN(CC)CCNc1ccc(C)c2sc3cc(Cl)ccc3c(=O)c12`, the growth in the assay on HCT-15 colon was 26.6%; in the assay on HT29 colon, -25% (active); with SNB-75 CNS, 59.8%; with SNB-19 CNS, 47%; with U251 CNS it was 16.5%; in the assay with PC-3 prostate, 34.9%. The growth was 14.1% in the assay on SK-MEL-5 melanoma, -67% (active) with UACC-62 melanoma, -84.5% (active) with LOX IMVI melanoma and -59.3% (active) in the assay with SK-MEL-28 melanoma.

With `Clc1ccc2c(c1)C(N1CCNCC1)=Nc1ccccc1O2`, the growth with HCT-15 colon was 47.5%; in the assay with HT29 colon it was 11.6%; in the assay on SNB-75 CNS, 16.4%; in the assay on SNB-19 CNS, 67.6%; in the assay on U251 CNS, 41.7%; with PC-3 prostate it was 40%. Also, the growth with SK-MEL-5 melanoma was 10.4%; with UACC-62 melanoma it was 30.4%; in the assay on LOX IMVI melanoma, 39%; in the assay on SK-MEL-28 melanoma, -10.9% (active).

For `COc1ccc(C2=Cn3c(CCC(=O)c4nc5ccccc5[nH]4)nnc3SC2)cc1`, the growth is 104% in the assay on HCT-15 colon; 58.2% with HT29 colon; 110% in the assay with SNB-75 CNS; 113% in the assay with SNB-19 CNS; 94.1% with U251 CNS; 84.2% in the assay on PC-3 prostate. In addition, the growth in the assay with SK-MEL-5 melanoma is 87.7%; in the assay with UACC-62 melanoma, 106%; with LOX IMVI melanoma it was 83.7%; in the assay on SK-MEL-28 melanoma, 111%.

Consider `Nc1ccc(/C=N/Nc2ccnc3c(O)cccc23)c2cccnc12`, for which the growth in the assay on HCT-15 colon is 26.1%; in the assay with HT29 colon it was 56.8%; with SNB-75 CNS, 69.9%; in the assay on SNB-19 CNS, 72.7%; in the assay on U251 CNS, 4.7% (active); in the assay on PC-3 prostate it was 34.8%. Further, the growth in the assay with SK-MEL-5 melanoma was 82.3%; in the assay on UACC-62 melanoma, 95.2%; in the assay on LOX IMVI melanoma, -72.9% (active); with SK-MEL-28 melanoma, 90.9%.

For `Cc1cc(C(C#N)c2ccc(Cl)cc2)c(Cl)cc1NC(=O)c1cc(I)cc(I)c1O` (stereo not given), the growth in the assay on HCT-15 colon is 28.8%; with HT29 colon, 58%; in the assay on SNB-75 CNS, 112%; with SNB-19 CNS, 39.3%; in the assay on U251 CNS it was 40.4%; with PC-3 prostate it was 13.8%. The growth is 13.1% in the assay with SK-MEL-5 melanoma, 11.5% with UACC-62 melanoma, 75.1% in the assay with LOX IMVI melanoma and 63.5% with SK-MEL-28 melanoma.

For `COc1cc(-c2nn(-c3cccc(NC(=O)CN4CCOCC4)c3)cc2-c2cccnc2)ccc1Cl`, the growth with HCT-15 colon was 66.7%; in the assay on HT29 colon, 65.2%; with SNB-75 CNS, 65.5%; with SNB-19 CNS, 88%; in the assay with U251 CNS, 92.7%; in the assay with PC-3 prostate, 58%. For the same molecule, the growth in the assay with SK-MEL-5 melanoma is 48.2%; in the assay with UACC-62 melanoma, 61.4%; in the assay on LOX IMVI melanoma it was 63.3%; in the assay on SK-MEL-28 melanoma, 84.3%.

Take `COc1cc(/C=C/c2cc(/C=C/c3ccc(O)c(OC)c3)n(C(=O)Nc3ccccc3Cl)n2)ccc1O`: the growth with HCT-15 colon was 15%; in the assay on HT29 colon it was -35% (active); in the assay with SNB-75 CNS, -4.71% (active); in the assay with SNB-19 CNS it was 15.5%; in the assay with U251 CNS, 2.33% (active); in the assay on PC-3 prostate, 6.54% (active). Besides, the growth with SK-MEL-5 melanoma is -23.8% (active); with UACC-62 melanoma, 1.04% (active); in the assay on LOX IMVI melanoma it was 1.22% (active); in the assay on SK-MEL-28 melanoma, 12.1%.

For `Cc1ccc(NC(=O)N2CCCCC2)cc1[N+](=O)[O-]`, the growth with HCT-15 colon was 96%; with HT29 colon, 103%; in the assay with SNB-75 CNS it was 90.5%; in the assay on SNB-19 CNS, 98.4%; in the assay with U251 CNS, 101%; with PC-3 prostate, 76.6%. Further, the growth was 103% with SK-MEL-5 melanoma, 86.7% with UACC-62 melanoma, 97% in the assay with LOX IMVI melanoma and 105% with SK-MEL-28 melanoma.
